# Compound activity from PubChem BioAssay.
# DUX4 inh – DUX4-mediated transcription inhibition. 293T-iDUX4 ZSCAN4-Gaussia luciferase reporter, 24 h; stronger effect = lower value. activity change, negative = inhibition, % (concentration not given with the values). hit rate 0.8% among 37,000;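 active = mean inhibition of at least 10% in the main channel, exceeding the control channel by a set limit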;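 also: 0% = median of neutral control wells and -100% = median of positive control wells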
# An asterisk follows results filed as active; ! = not active in a repeat. The entries come from a sample that favours hits as a whole.
SMILES,DUX4 inh
COCC(=O)N1CC(=O)N2[C@H](CO)[C@@H](c3ccc(C#CC4CC4)cc3)[C@H]2C1,-1
Cn1cnc(S(=O)(=O)N2CCCCN3[C@H](CO)[C@H](c4ccc(-c5cccc(F)c5)cc4)[C@H]3C2)c1,1
N#Cc1cccc(-c2ccc(C3[C@@H]4CN(C(=O)C5CCCCC5)C[C@H]3N4)cc2)c1 (stereo partly drawn),-52*!
CC(C)NC(=O)N(C)C[C@H]1OCc2cn(nn2)CCCC(=O)N([C@@H](C)CO)C[C@@H]1C,2
O=C(C[C@H]1CC[C@@H]2[C@H](COC[C@H](O)CN2Cc2nccs2)O1)NCc1ccc(F)cc1,10
COc1ccc2c3c([nH]c2c1)[C@H](CO)N(C(C)=O)CC31CCN(Cc2ccccc2Cl)CC1,-8
O=C(C[C@H]1C[C@H]2c3cc(NC(=O)Nc4ccc(C(F)(F)F)cc4)ccc3O[C@H]2[C@@H](CO)O1)NCc1ccc(Cl)cc1,-4
CCCNC(=O)N(C)C[C@H]1Oc2ncc(-c3ccc(C(=O)N(C)C)cc3)cc2C(=O)N([C@H](C)CO)C[C@@H]1C,1
C[C@@H]1C(=O)NCCC=CC[C@H](C)Oc2ccccc2C(=O)N1C (mixture of isomers),2
CC(=O)N1CC(=O)N2[C@H](CO)[C@H](c3ccc(C#Cc4cccnc4)cc3)[C@@H]2C1,-11*
CC(C)[C@H]1COCc2cn(nn2)CCCCC(=O)N1,1
COc1cccc(CN2C[C@@H]3N[C@H](C2)C3c2ccc(-c3ccccc3C)cc2)c1 (stereo partly drawn),-35*!
Cc1cccc(-c2ccc([C@@H]3[C@H](CO)N4CCCCN(S(=O)(=O)c5ccccc5F)C[C@@H]34)cc2)c1,-5
OC[C@@H]1[C@@H](c2ccc(-c3cccc(F)c3)cc2)[C@H]2CN(Cc3cncnc3)CCCCN12,4
COc1cccc(S(=O)(=O)N2[C@@H]3CNC[C@H]2C3c2ccc(-c3ccccc3F)cc2)c1 (stereo partly drawn),3
Cc1cccc(-c2ccc([C@@H]3[C@H]4CN(CCC(F)(F)F)CCCCN4[C@H]3CO)cc2)c1,-31*
COc1ccc2c3c([nH]c2c1)[C@@H](CO)N(C(=O)c1ccncc1)CC31CN(C(=O)c2ccncc2)C1,18
C[C@H](CO)N1C[C@H](C)[C@@H](CN(C)C(=O)CC2CC2)Oc2cc(-c3cccnc3)ccc2S1(=O)=O,3
C/C=C/c1ccc([C@@H]2[C@@H](CO)N3CCCCN(C(=O)Nc4cc(F)ccc4F)C[C@@H]23)cc1,-13*
COc1ccc2c3c(n(C)c2c1)[C@H](CO)N(C(=O)c1ccccn1)CC31CCN(C)CC1,10
O=C(C[C@H]1CC[C@@H]2[C@H](COC[C@@H](O)CN2C(=O)C2CCCC2)O1)NCc1ccncc1,15
CC(C)C[C@H]1COCc2cn(nn2)CC[C@H](Cc2cccc(Cl)c2)C(=O)N1,0
CCCNC(=O)N1CC2(C1)CN(Cc1ccccc1)[C@@H](CO)c1[nH]c3cc(OC)ccc3c12,-10*
O=C(Nc1ccc(F)cc1)N1C[C@H]2[C@@H](c3ccccc31)[C@@H](CO)N2C(=O)Cc1ccccc1,-2
CC(C)CC#Cc1ccc([C@@H]2[C@@H](CO)N3CCCCN(S(=O)(=O)Cc4ccccc4)C[C@@H]23)cc1,-14*
SMILES,DUX4 inh
CCS(=O)(=O)N1CC2(CN(Cc3ccc4c(c3)OCO4)[C@@H](CO)c3[nH]c4cc(OC)ccc4c32)C1,-8
N#Cc1ccc(-c2ccc(C3[C@H]4CNC[C@@H]3N4C(=O)Nc3ccc(Cl)cc3)cc2)cc1 (stereo partly drawn),5
O=C(CN1CCOCC1)N1CC[C@H]2[C@H](CO)Nc3ccc(-c4ccccc4)cc3[C@H]21,24
CNC[C@@H]1Oc2ccc(NS(=O)(=O)c3cn(C)cn3)cc2CC(=O)N([C@@H](C)CO)C[C@@H]1C,3
COc1ccc(C#Cc2ccc([C@H]3[C@@H](CO)N4CCCCN(C)C[C@@H]34)cc2)cc1,-1
C[C@@H]1CN([C@@H](C)CO)C(=O)c2c(c3ccccc3n2C)-c2ccccc2CO[C@@H]1CN(C)C(=O)c1cc(Cl)cc(Cl)c1,-42*
C[C@H](O)C#Cc1ccc2c(c1)O[C@H](CN(C)C(=O)Cc1ccccn1)[C@@H](C)CN([C@H](C)CO)S2(=O)=O,7
C/C=C/c1ccc([C@H]2[C@@H](CO)N(S(C)(=O)=O)C23CN(C(=O)CC)C3)cc1,4
C[C@H](O)C#Cc1ccc([C@@H]2[C@H]3CN(C(=O)c4ccc5c(c4)OCO5)CCCCN3[C@H]2CO)cc1,23
CCCC#Cc1ccc([C@H]2[C@@H](CO)N3CCCCN(Cc4ccncc4)C[C@@H]23)cc1,6
Cc1cccc(-c2ccc([C@@H]3[C@@H](CO)N4CCCCN(CCC(F)(F)F)C[C@@H]34)cc2)c1,-56*
COc1ccc(NC(=O)N2C[C@@H]3N[C@H](C2)C3c2ccc(-c3cccnc3)cc2)cc1 (stereo partly drawn),16
